# From PubChem BioAssay
# Assays:
# [1] = test system: Human papillomavirus type 1a protein E7 (residues 44-93); assay: HPV1a E7 fragment binders on microarrays, primary screen, biochemical, small-molecule microarray, residues 44-93, 635 nm fluorescence (AID 1108); settings: small-molecule microarray binding, fluorescence 635 nm; higher = more signal;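 further: E7 fragment applied at 1 µg/mL in TBST for 1 h at 4 C; score combines spot fluorescence with its signal to noise ratio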
# [2] = modulators of HCV replicon luciferase signal, primary screen, HCV replication inhibitor project, Huh7 cells, luciferase reporter (AID 1109); settings: 48 h, higher = more signal;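 further: huh7 hepatoma cells harbouring a luciferase neomycin HCV replicon reporter; luciferase luminescence as measure of HCV replicon replication; test concentration not given here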
# [3] = molecular target: Left-right determination factor 2 (Homo sapiens) (UniProt O00292); assay: LEFTY2 binders on small-molecule microarrays, primary screen, biochemical, small-molecule microarray, 635 nm fluorescence scan (AID 1110); settings: LEFTY2 binding, higher = more signal
# [4] = molecular target: Calmodulin-1 (Homo sapiens) (UniProt P0DP23); assay: CALM1 binders on microarrays, EGTA buffer, profiling panel, biochemical, small-molecule microarray, Cy5-labelled CALM1 (AID 1111); settings: Cy5-CALM1 binding fluorescence, higher = more signal;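 further: labelled calmodulin applied in Tris saline Tween buffer holding calcium plus EGTA and DTT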
# [5] = molecular target: Calmodulin-1 (Homo sapiens) (UniProt P0DP23); assay: calcium-bound CALM1 binders on microarrays, profiling panel, artefact control for SMM control-protein annotation, biochemical, small-molecule microarray, Cy5-labelled CALM1, plus calcium (AID 1112); settings: Cy5-CALM1 binding fluorescence, higher = more signal;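 further: score merges spot fluorescence with signal to noise from triplicate slides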
# [6] = small-molecule microarray binders of probe aWnt5a, primary screen, biochemical, biotinylated probe, 635/667 nm fluorescence (AID 1113); settings: higher = more signal;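 further: score merges 667 nm fluorescence intensity with signal-to-noise per printed feature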
# [7] = small-molecule microarray binders of probe aShh, primary screen, biochemical, biotinylated probe, 635/667 nm fluorescence (AID 1114); settings: higher = more signal;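 further: probe is biotin-labelled aShh protein from a stem cell growth factor screen; measures binding of labelled protein to compounds printed on the slide; score merges feature fluorescence at 667 nm with signal-to-noise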
# [8] = small-molecule microarray binders of probe aNog, primary screen, biochemical, biotinylated probe, 635/667 nm fluorescence (AID 1115); settings: higher = more signal;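 further: probe is biotinylated aNog protein used at 0.15 µg/mL for 1 h at 4 C; z-score combines 667 nm fluorescence of each spot with its signal to noise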
# [9] = molecular target: Torsin-1A-interacting protein 1 (Homo sapiens) (UniProt Q5JTV8); assay: LAP1 binders from COS7 cell lysate, primary screen, small-molecule microarray, 635/667 nm fluorescence (AID 1116); settings: COS7-hLAP1 lysate binding, 635 nm fluorescence, higher = more signal
# [10] = molecular target: Alpha-bungarotoxin (Bungarus multicinctus) (UniProt P60615); assay: alpha-bungarotoxin binders on microarray, profiling panel, artefact control for SMM control protein annotation, biochemical, small-molecule microarray, Alexa647 label, 635/667 nm fluorescence (AID 1117); settings: alpha-BTX-A647 binding fluorescence, higher = more signal
# Chain of Alpha-bungarotoxin (Bungarus multicinctus) (P60615 whole entry, looked up): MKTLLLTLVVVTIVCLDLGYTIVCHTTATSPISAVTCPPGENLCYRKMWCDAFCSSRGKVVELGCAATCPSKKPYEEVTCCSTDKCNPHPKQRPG
# Chain of Left-right determination factor 2 (Homo sapiens) (O00292 whole entry, looked up): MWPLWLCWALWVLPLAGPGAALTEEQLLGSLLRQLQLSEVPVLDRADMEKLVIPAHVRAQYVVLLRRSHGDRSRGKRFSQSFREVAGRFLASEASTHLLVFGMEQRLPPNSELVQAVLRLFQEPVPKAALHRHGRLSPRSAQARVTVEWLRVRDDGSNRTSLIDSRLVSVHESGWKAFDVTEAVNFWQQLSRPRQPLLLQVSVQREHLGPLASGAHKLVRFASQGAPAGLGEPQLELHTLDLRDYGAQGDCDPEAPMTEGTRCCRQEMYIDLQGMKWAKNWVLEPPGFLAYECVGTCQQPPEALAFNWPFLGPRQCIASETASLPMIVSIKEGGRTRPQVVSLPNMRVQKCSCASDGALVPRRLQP
# Chain of Torsin-1A-interacting protein 1 (Homo sapiens) (Q5JTV8 whole entry, looked up): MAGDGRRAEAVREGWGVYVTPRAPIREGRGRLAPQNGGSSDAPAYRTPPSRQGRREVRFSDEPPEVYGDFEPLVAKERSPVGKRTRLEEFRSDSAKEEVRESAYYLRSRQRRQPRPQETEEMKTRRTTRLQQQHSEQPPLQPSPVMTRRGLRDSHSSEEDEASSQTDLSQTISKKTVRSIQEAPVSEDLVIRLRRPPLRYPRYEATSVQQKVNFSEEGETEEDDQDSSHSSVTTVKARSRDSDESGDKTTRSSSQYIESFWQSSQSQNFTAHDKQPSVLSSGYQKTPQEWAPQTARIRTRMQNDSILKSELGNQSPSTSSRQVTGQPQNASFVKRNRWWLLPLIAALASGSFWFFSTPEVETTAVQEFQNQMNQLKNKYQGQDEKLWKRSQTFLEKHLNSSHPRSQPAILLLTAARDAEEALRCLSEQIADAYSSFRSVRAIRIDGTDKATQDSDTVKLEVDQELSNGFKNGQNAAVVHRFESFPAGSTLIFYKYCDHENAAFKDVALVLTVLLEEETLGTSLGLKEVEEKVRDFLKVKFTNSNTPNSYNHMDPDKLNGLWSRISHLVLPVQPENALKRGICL
SMILES,composite z-score [1],z-score [2],composite z-score [3],composite z-score [4],composite z-score [5],composite z-score [6],composite z-score [7],composite z-score [8],composite z-score [9],composite z-score [10]
C=CCN1Cc2ccccc2C[C@@]2(COC(c3ccc(OCCCO)cc3)=N2)C1=O,1.42,-0.908,0.588,0.175,-0.583,0.0633,0.13,0.373,1.33,0.34
CCN(CC)c1ccc(N2CC=CC34O[C@@H]5/C=C\CCCOC(=O)C5[C@H]3C(=O)N(CCCO)[C@@H]4C2=O)cc1 (stereo not given in full),0.941,-0.597,-2.09,-0.629,0.479,-0.197,0.14,-0.0238,2.44,-1.44
Cn1c2c(c3ccccc31)C(=O)C1NC2C=CC1(C)C(=O)OCc1ccccc1 (stereo not given),-0.369,-0.836,-1.71,0.682,1.13,-0.0887,0.123,0.771,1.38,1.92
C=CCNC(=O)[C@H]1[C@@H]2C(=O)O[C@@H](c3ccccc3)[C@@H](c3ccccc3)N2[C@@H](c2ccc(OCCO)cc2)[C@]12C(=O)N(C(=O)OCCOC)c1ccc(C#CC3(O)CCCCCC3)cc12,1.18,-2.07,1.2,0.494,-0.12,0.0342,-0.0035,1.7,1.07,1.52
CC(C)NC(=O)[C@@]1(c2ccc([N+](=O)[O-])cc2)CC(=O)N(C(C)C)[C@@H]1c1ccc(CO)cc1,0.559,-0.176,-1.86,-0.678,-0.56,-0.197,0.0899,-0.311,-0.534,-0.125
Cc1ccc(S[C@]2(C(=O)NCCN3CCOCC3)CC(=O)N(C3CCCCC3)[C@@H]2c2ccc(CO)cc2)cc1,1.29,-1.82,-0.55,1.06,-0.39,-0.0685,-0.186,0.0373,0.347,0.711
COCCCNC(=O)[C@@]1(Cc2ccccc2I)c2ccccc2C(=O)N(Cc2ccccc2)[C@H]1c1ccc(CO)cc1,0.609,-1.38,-2.53,-0.387,0.239,-0.232,-0.0146,0.0327,0.258,-1.4
C=CCC(OC(C)=O)[C@@H]1[C@@H](N(Cc2cc3ccccc3o2)C(=O)c2cccc3ccccc23)c2cc(OCCCO)ccc2N1C(=O)Cc1ccc(OC)cc1 (stereo not given in full),-0.0348,-0.431,0.443,-0.158,0.344,-0.0816,-0.0146,0.328,0.153,0.608
CC(C)OC(=O)C1=CCC(c2cccc(Cl)c2)O1 (stereo not given),1.07,-2.34,-1.44,0.222,0.45,0.0654,0.16,-0.347,0.0025,0.274
O=C(NCCN1CCOCC1)[C@@H]1c2ccccc2C(=O)N(Cc2cc(F)cc(C(F)(F)F)c2)[C@H]1c1ccc(CO)cc1,1.44,-1.33,-1.61,-0.346,0.0296,-0.124,-0.214,-0.0949,0.812,-0.444
CCOC(=O)C[C@H]1[C@H](OC(=O)c2cc3ccccc3oc2=O)[C@@H](NC(=O)c2ccc3ccccc3c2)c2cc(OCCCO)ccc2N1C(=O)c1ccccc1,1.39,-0.593,0.129,-0.0786,-0.337,-0.12,0.214,-0.0863,0.739,0.43
CC(C)CNC(=O)[C@@]1(C)c2ccccc2C(=O)N(C(C)C)[C@H]1c1ccc(CO)cc1,-1.4,-1.13,-0.243,-0.489,-0.577,-0.191,-0.375,-0.524,-0.181,-0.018
COc1ccc([Si](C)(C)[C@H]2[C@H](CC(=O)N3CCC[C@H]3CO)O[C@@]3(C(=O)N(c4ccccc4)c4ccccc43)[C@@H]2C)cc1,-0.542,-1.12,0.301,-0.363,-0.366,-0.156,-0.13,-0.1,0.429,0.0488
C=C(COC)/C(=C/C[C@H](OC(C)=O)c1ccccc1OCCO)c1cnc2ccccc2c1,1.29,-1.57,0.425,0.177,-0.173,-0.0944,0.0756,0.226,-0.0998,0.625
CCOC(=O)N1C(c2ccc(OCCCO)cc2)=NC(C(=O)OC)N1C(=O)OCC (stereo not given),1.38,-3.72,0.537,1.25,0.127,-0.0685,-0.279,0.0036,0.935,0.439
C=CC[C@@]1(C(=O)NCCN2CCOCC2)N=C(c2ccc(OCCCO)cc2)O[C@@H]1c1ccccc1CN=[N+]=[N-],0.947,-1.74,-0.325,1.42,0.555,-0.154,0.0822,0.104,1.77,0.604
CN1C(=O)C2C=CC(C(O)C(C)(C)C)N(Nc3ccccc3)C2C1=O (stereo not given),-0.911,0.813,-0.428,-0.0143,-0.395,-0.0405,-0.24,0.779,-0.0378,0.531
CN(C)CCCC[C@@H]1NC(=O)[C@@H]2C[C@H](C(=O)NCc3ccc(F)cc3)[C@H](c3cccc(OCCO)c3)N2C1=O,1.17,0.679,0.748,0.337,0.136,-0.1,0.207,-0.399,1.07,0.356
CCCNC(=O)[C@@]1(C)c2ccccc2C(=O)N(C(C)C)[C@H]1c1ccc(CO)cc1,-0.0794,-1.99,-1.28,-0.58,-0.145,-0.212,-0.262,-0.0172,-0.109,-0.731
COC(=O)C(CC#Cc1ccc2c(c1)[C@]1(C(=O)N2)[C@H](C(=O)N2CCCCCCC2)[C@H]2C(=O)O[C@H](c3ccccc3)[C@H](c3ccccc3)N2[C@@H]1c1ccccc1OCCO)C(=O)OC,1.6,-1.88,1.8,3.11,1.85,1.59,3.17,3.79,6.01,4.45
COC(=O)[C@@]1(Cc2ccc(OC)cc2)[C@H]2c3cc(C(=O)N4CCCC4)n(CCN4CCOCC4)c3C[C@H]2CN1C(=O)c1ccccc1,1.04,-0.882,0.285,1.55,1.21,1.19,2.65,2.75,0.934,0.609
CCOC(=O)C=Cc1cccc(OC)c1O,-0.0381,1.61,-1.23,0.155,-0.551,-0.122,-0.212,-0.344,-0.0817,0.254
